From PubChem
Rows were chosen to be rich in hits. Some 4.1% of all compounds tested hit in one or more screens of this group.
ssDAF-12 act = activates DAF-12 receptor from parasite S. stercoralis. HEK293 ssDAF-12/GRIP1 lit1-tk-luc reporter, luminescence; % of 3 µM dafachronic acid response. activation, % at 6.8 µM. 370,000 tested, 1% active;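 active means activation above the mean over all tested compounds plus 3 SD, cut at about 0.9% in these data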;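 further: 0% = DMSO-only wells and 100% = 3 µM delta7-dafachronic acid wells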
DAX1 inh-1 = NR0B1 (DAX1) inhibition; AID 504766; inhibition, % at 6.75 µM; P51843; 340,000 tested, 0.99% active; HEK293 Gal4-DAX1 luciferase reporter, luminescence;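 active means inhibition above the mean over all tested compounds plus 3 SD, cut at about 4.2% in these data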;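 further: 0% = DAX1-transfected cells with DMSO and 100% = empty-vector control cells with DMSO; inhibition shows as a rise in luminescence from relieved DAX1 repression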
Target sequence (P51843 207-470 limits assumed): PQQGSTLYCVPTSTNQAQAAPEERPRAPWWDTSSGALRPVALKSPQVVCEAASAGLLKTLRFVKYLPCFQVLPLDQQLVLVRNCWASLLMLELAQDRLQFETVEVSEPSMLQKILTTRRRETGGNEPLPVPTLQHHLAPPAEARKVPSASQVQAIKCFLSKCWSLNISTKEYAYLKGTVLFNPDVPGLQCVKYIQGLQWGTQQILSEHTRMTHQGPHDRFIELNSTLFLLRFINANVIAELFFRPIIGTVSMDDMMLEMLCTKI
hgDAF12 agonist = agonists of H. glycines DAF-12 nuclear receptor; HEK293 GAL4-hgDAF12 UAS-luciferase reporter, agonist luminescence; normalized to butyrate control; activation, % at 6.8 µM; 370,000 tested, 1.8% active;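 active means activation above a cutoff set at the mean of all screened compounds plus 3 SD, cut at about 10% in these data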;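 further: 0% = DMSO wells and 100% = sodium butyrate wells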
DAX1 inh-2 = blocks DAX1 repression of SF-1 activated StAR promoter; HEK293T StAR-luciferase reporter, SF-1/DAX-1 repression relief; inhibition, % at 6.8 µM; 370,000 tested, 1.1% active; AID 652010;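 active means inhibition above the mean over all tested compounds plus 3 SD, cut at about 3.6% in these data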;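 further: 0% = DAX-1 cells with DMSO and 100% = cells lacking DAX-1 with DMSO; higher inhibition means more luminescence from relief of DAX-1 repression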
hcDAF-12 act = H. contortus DAF-12 activation, primary screen; 370,000 tested, 1.4% active; activation, % at 6.8 µM; HEK293 hcDAF-12 lit1-tk-luc reporter, luminescence; 0% DMSO, 100% Δ7-dafachronic acid;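 active means activation above the mean of all tested compounds plus 3 SD, cut at about 5.5% in these data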;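 further: 100% = response to 3 µM Δ7-dafachronic acid high control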
Active calls of the source: *; . = not tested or not shown.

SMILES | ssDAF-12 act | DAX1 inh-1 | hgDAF12 agonist | DAX1 inh-2 | hcDAF-12 act
CC(C)(C)c1ccc(S(=O)(=O)N2CCN(CC(O)CN3CCOCC3)CC2)cc1 (centres undefined) | -1 | 0 | 0 | 0 | 0
COCCCNC(=O)c1ccc(Cn2c(=O)c3ccccc3n(Cc3ccc(C(C)C)cc3)c2=O)cc1 | -1 | . | 0 | 0 | -3
Cc1nn(-c2ccccc2)c(Cl)c1C(=O)NCc1cccs1 | -1 | 0 | -1 | -1 | 1
O=S(=O)(/N=C(/Nc1nc2ccccc2s1)c1ccccc1)c1ccc(F)cc1 | 0.9* | 6.4* | 11* | 4.4* | 4
O=C(NCc1cccs1)c1cccc2c(-c3ccc(F)c(F)c3)coc12 | 3.5* | . | -3 | 0 | 1
Cc1cc(NC(=O)CSc2nc(N)c(NC(=O)c3ccco3)c(=O)[nH]2)no1 | -1 | 7.5* | -3 | -1 | -2
Cc1nnc2n(c1=O)N=C(c1ccc(Cl)cc1)CS2 | 0 | -1 | 8 | 2 | 6.0*
CC(C)(C)S(=O)(=O)N1Cc2cc(CO)ccc2[C@H]1CCO | -1 | . | -1 | -2 | -2
O=C(Nc1ccc(-c2nc3ncccc3o2)cc1)c1ccco1 | 0 | 0 | 11* | 2 | 3
CN1CCCCC(NC(=O)c2ccc(C#N)cc2)C1=O (centres undefined) | -1 | . | -1 | 0 | 2
O=C(Cn1c2[n+](c3ccc(C(F)(F)F)cc31)CCCCC2)Nc1ccccc1 | 0 | 0 | -1 | 0 | 5.9*
Brc1cccc(CN2CCN(c3ncc(Cc4ccccc4)cn3)CC2)n1 | -1 | . | -2 | -3 | -2
CCCc1cc(C(=O)NCc2cccnc2)no1 | -1 | 1 | 3 | 0 | 5.8*
O=C(CC1CCCC1)Nc1ccc2c(c1)CCC2 | -1 | 0 | 12* | 2 | 1
Cc1cc(NC(=O)CSc2nnc(-c3ccc4c(c3)OCCO4)o2)no1 | 0 | -1 | 10 | 3.9* | 4
CC1(C(=O)NS(=O)(=O)c2cccc(Cl)c2)CCN1C(=O)Cc1ccsc1 (centres undefined) | -1 | . | 0 | 2 | 1
COC(=O)Cc1ccc2c3ccccc3n(C)c2c1 | -1 | 1 | 4 | 0 | 5.8*
COc1ccc(/C=C/C(=O)c2ccc(Cl)cc2)c(OC)c1 | -1 | 1 | 16* | 2 | 1
O=C(c1cc(COc2ccc(F)cc2F)on1)N1CCSCC1 | -1 | 1 | 12* | 3 | 2
CC(=O)N1CCN(c2ccc(N3CCN(Cc4ccccc4)[C@H](C)C3)c(C)c2)[C@@H](C)C1 | -1 | . | -1 | 2 | 1
O=C(OC1CCOC1=O)c1cc(-c2cccs2)nc2ccccc12 (centres undefined) | -1 | 0 | 2 | 0 | -1
CC(C)(C)n1nc(C2CC2)c(Br)c1NC(=O)c1ccc(Cl)cc1 | 0 | . | -4 | 0 | 0
CCN(CC)c1ccc(/C=N/NC(=O)c2cc3ccccc3[nH]2)cc1 | 0 | 0 | 3 | 0 | 0
Cc1ccc(SCCC(=O)N2CCC(C)CC2)cc1 | 0 | 5.7* | 9 | 1 | 2
Nc1c(-c2ccc(Cl)cc2)cnn1-c1ccccc1 | 1 | 3 | 10 | 2 | 3
SMILES | ssDAF-12 act | DAX1 inh-1 | hgDAF12 agonist | DAX1 inh-2 | hcDAF-12 act
CN(C)/C=N/c1nc(-c2ccc3c(c2)OCO3)cs1 | -1 | 1 | 11* | 3 | 2
COc1ccccc1N/N=C1\COC(C)(C)CC1=O | -1 | 4.8* | 1 | 0 | 0
O=C(Nc1ccc2ccccc2c1)C(c1ccccc1F)n1c(=O)c(-c2cc3ccccc3[nH]2)nc2ccccc21 (centres undefined) | 1 | . | 6 | 0 | 5
Cc1ccccc1Cn1c(=O)n(Cc2ccco2)c(=O)c2ccccc21 | -2 | 4.5* | -1 | -1 | -1
COc1ccc(C(C#N)=Cc2ccc(OC)c(OC)c2)cc1 | -1 | -1 | 8 | 0 | -1
O=C(CSc1nc2ccccc2c(=O)n1NC(=O)c1ccccc1)c1ccccc1 | 1.2* | 3 | 12* | 3 | 4
